From PubChem BioAssay AID720704 (The Scripps Research Institute Molecular Screening Center, 2013)
“And” between values parts separate entries of the source, which are not always exact repeats. Equal entries are not always repeated. Among all 370,000 compounds or so, about 660 (0.18%) were called active. No stated cut-off is given here; in the data, active means inhibition above about 11%; inactive means the rest. Many of the other results were omitted from the sample, so actives are more common in it than they were.

Each compound was assayed against 1-phosphatidylinositol 4,5-bisphosphate phosphodiesterase beta-3 (Homo sapiens) (UniProt Q01970) (assay: phospholipase C beta3 enzyme inhibition – biochemical, fluorescence, primary screen (AID 720704;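 further: 0% = median of compound wells on plate and 100% = full blocker control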)). Details: Purified PLC-beta3, fluorogenic substrate, at 12.2 µM, active compounds read high.
1-phosphatidylinositol 4,5-bisphosphate phosphodiesterase beta-3 (Homo sapiens), sequence (Q01970 whole entry, looked up): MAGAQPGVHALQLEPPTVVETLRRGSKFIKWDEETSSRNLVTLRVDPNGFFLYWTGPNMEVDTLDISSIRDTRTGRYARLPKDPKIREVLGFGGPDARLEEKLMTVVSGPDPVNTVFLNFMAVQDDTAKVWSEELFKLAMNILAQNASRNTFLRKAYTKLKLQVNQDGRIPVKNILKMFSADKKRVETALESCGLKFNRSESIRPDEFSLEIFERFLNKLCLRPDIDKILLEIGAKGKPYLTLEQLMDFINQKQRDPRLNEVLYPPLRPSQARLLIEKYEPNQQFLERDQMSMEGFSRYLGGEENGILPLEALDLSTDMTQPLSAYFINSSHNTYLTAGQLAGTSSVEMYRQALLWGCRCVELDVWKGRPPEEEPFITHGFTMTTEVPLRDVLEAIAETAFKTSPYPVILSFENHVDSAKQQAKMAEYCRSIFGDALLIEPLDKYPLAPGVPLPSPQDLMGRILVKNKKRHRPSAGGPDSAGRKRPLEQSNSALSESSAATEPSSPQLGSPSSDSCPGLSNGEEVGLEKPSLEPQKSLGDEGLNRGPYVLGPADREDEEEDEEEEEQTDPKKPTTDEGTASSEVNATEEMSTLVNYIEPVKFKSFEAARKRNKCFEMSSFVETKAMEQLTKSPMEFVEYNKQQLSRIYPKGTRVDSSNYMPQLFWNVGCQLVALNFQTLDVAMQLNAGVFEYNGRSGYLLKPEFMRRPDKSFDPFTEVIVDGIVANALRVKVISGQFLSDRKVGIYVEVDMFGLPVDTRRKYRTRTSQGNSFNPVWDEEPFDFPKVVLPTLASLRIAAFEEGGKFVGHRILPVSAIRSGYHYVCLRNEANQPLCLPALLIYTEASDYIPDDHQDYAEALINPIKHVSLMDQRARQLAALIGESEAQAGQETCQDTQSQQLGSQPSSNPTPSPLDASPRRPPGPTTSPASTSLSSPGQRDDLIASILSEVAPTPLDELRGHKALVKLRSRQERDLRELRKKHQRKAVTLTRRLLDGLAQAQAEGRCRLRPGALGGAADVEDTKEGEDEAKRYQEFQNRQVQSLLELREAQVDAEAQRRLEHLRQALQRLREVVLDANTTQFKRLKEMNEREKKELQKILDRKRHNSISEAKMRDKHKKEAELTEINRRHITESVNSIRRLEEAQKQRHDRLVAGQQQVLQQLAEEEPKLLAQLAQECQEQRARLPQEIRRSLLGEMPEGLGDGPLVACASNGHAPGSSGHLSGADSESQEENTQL
For `Cc1cccc(C(=O)NCCCN2CCCC2=O)c1`, the inhibition was 11.5% (active).
For `CCN1CCN(c2c(Cl)cccc2NC(=O)c2ccc(Br)o2)CC1`, the inhibition was 1.67% (inactive).
`CCC[C@H]1CCCC/C=C\CCCC(=O)OCCN1C(=O)OC(C)(C)C` was tested, and the inhibition was 13.5% (active).
For `CC(C)c1nc2oc3c(N4CCN(C)CC4)ncnc3c2c2c1CCC2`, the inhibition was -17.2% (inactive).
For `CC(=O)C1=C(O)C(=O)N(c2cccnc2)C1c1ccc([N+](=O)[O-])cc1` (stereo not given), the inhibition was 4.27% (inactive).
`CCc1cc2c(=O)c(-c3ccon3)c(N)oc2cc1OC` was tested, and the inhibition was -1.51% (inactive).
For `CCc1c(Nc2ccccc2C)nc(N)[nH]c1=O`, the inhibition was 14.8% (active).
`CCC(C(=O)NCCC(C)C)N(Cc1ccccc1Cl)C(=O)c1snc(C(N)=O)c1N` (stereo not given) was tested, and the inhibition was -123% (inactive).
For `O=S(=O)(O)c1cc2onnc2c2ccccc12`, the inhibition was -11.7% (inactive).
For `CCOC(=O)c1cnc(-n2nc(C)cc2C)nc1NNc1cc(C)nc(-c2ccccc2)n1`, the inhibition was 1.49% (inactive).
With `Cc1ccc2nsnc2c1S(=O)(=O)N1CCCC1C(=O)O` (stereo not given) the inhibition was 5.41% (inactive).
`O=C(COC(=O)c1ccc(F)c(S(=O)(=O)N2CCOCC2)c1)NCc1ccc2c(c1)OCO2` was tested, and the inhibition was -5.58% (inactive).
With `CCOC(=O)/C=C/CN(C(=O)OC(C)(C)C)S(=O)(=O)N1CC=CC1` the inhibition was 5.79% (inactive).
With `COCCCn1cc(CN2CC(N(C)C)CS2(=O)=O)nn1` (stereo not given) the inhibition was -1.16% (inactive).
`CO/N=C(/CS(=O)(=O)c1ccc(Br)cc1)c1ccc(OC)cc1` was tested, and the inhibition was 0.43% (inactive).
In the case of `O=C(O)CCCCOn1ccnc1`, the inhibition is reported as 1.89% (inactive).
`C/C(CC(O)(/C=N/O)c1ccccc1)=N\O` (stereo not given) was tested, and the inhibition was 3.84% (inactive).
`COc1ccccc1Nc1nc(N)nc(CSC(=S)N2CCOCC2)n1` was tested, and the inhibition was -5.33% (inactive).
For `COC(=O)c1ccccc1-n1cc(COC(=O)NCCc2ccccc2)nn1`, the inhibition was -1.19% (inactive).
`O=C(NCCCN1CCCC1=O)c1cccc(S(=O)(=O)NCc2ccccc2)c1` was tested, and the inhibition was -4.88% (inactive).
For `COC(=O)CN1C(=O)C(O)=C(C(C)=O)C1c1ccc([N+](=O)[O-])cc1` (stereo not given), the inhibition was 13.8% (active).
`C/C(CC(=O)Nc1cccc(C(F)(F)F)c1)=N\NC(=O)C(=O)NCC(C)C` was tested, and the inhibition was 2.01% (inactive).
`CC(=O)NC(Cc1ccc(F)c(F)c1)C(=O)NC1CCN(C(=O)c2ccc(C)cc2)CC1` (stereo not given) was tested, and the inhibition was -5.45% (inactive).
For `CC(C)CCN(C(=O)c1csnn1)C(C(=O)NC1CCCC1)c1ccccc1` (stereo not given), the inhibition was -3.64% (inactive).
For `Cc1nc2nc(COc3ccccc3)[nH]n2c(=O)c1C`, the inhibition was 2.74% (inactive).
With `Fc1ccc(CNCc2ccc(Br)cc2)cc1` the inhibition was 1.89% (inactive).
For `CCNC(=S)N1CCC(c2nc3cc(C)c(C)cc3[nH]2)CC1`, the inhibition was 0.08% (inactive).
In the case of `CC(=O)n1cc([C@H]2C=C(C(=O)N3CCOCC3)O[C@@H](OCc3ccc(CO)cc3)C2)c2ccccc21`, the inhibition is reported as -5.02% (inactive).
With `CCCC1CCC(=NNC(=S)NCCc2ccccc2)CC1` (stereo not given) the inhibition was -1.2% (inactive).
`Cc1ccc2nc(-c3ccc(SCC(=O)Nc4cc(C)on4)nc3)[nH]c2c1` was tested, and the inhibition was -55.5% (inactive).
`CCc1c(Nc2ccccc2Cl)nc(N)[nH]c1=O` was tested, and the inhibition was 1.61% (inactive).
`CC(=O)C12CC(C)=C(C)CC1CC1C3CCC4=CC(=O)CCC4(C)C3CCC12C` (stereo not given) was tested, and the inhibition was 16.1% (active).
`CCOc1ccccc1C1CC(c2cccc(NS(C)(=O)=O)c2)=NN1C(=O)c1ccccc1` (stereo not given) was tested, and the inhibition was 13.2% (active).
With `C=CCN1[C@H](CC(C)C)COc2cccc(N3CCCC3)c2S1(=O)=O` the inhibition was -10.8% (inactive).
In the case of `CC(=O)c1c(C)[nH]c(C(=O)N2CCN(S(=O)(=O)c3ccc(F)c(F)c3)CC2)c1C`, the inhibition is reported as -2.62% (inactive).
In the case of `Cc1cc(C(=O)N2CCC(C(=O)O)CC2)c(C(F)(F)F)o1`, the inhibition is reported as -3.87% (inactive).
For `COc1ccc(C(=O)NC2(C(F)(F)F)NC(=O)N(CCCc3ccccc3)C2=O)c(OC)c1OC` (stereo not given), the inhibition was 0.7% (inactive).
In the case of `O=C(C1CCCO1)N1CCN(C(=S)NC2CC2)CC1` (stereo not given), the inhibition is reported as -1.16% (inactive).
For `COC(=O)C1CC2=C(CC(C)(C)CC2=O)N(c2ccccc2)C1=O` (stereo not given), the inhibition was -3.14% (inactive).
With `O=C(Nc1cccc2ccccc12)c1[nH]c(-c2ccccc2)c2c1C(=O)N(C1CC1)C2=O` the inhibition was -1.92% (inactive).
`O=C(C(=O)N1CCN(c2ccccc2)CC1)c1ccc2c(c1)OCO2` was tested, and the inhibition was -0.14% (inactive).
In the case of `O=C(Nc1ccccc1C(=O)NCC1CCCO1)c1ccccc1F` (stereo not given), the inhibition is reported as -7.42% (inactive).
With `Nc1ccn(CC(=O)N2CCN(c3ccccn3)CC2)c(=O)n1` the inhibition was -1.87% (inactive).
For `CCOC(=O)C1C(c2ccc(OC)c(OC)c2)c2c([nH][nH]c2=O)CC1(C)O` (stereo not given), the inhibition was -7.78% (inactive).
In the case of `Cc1cc(NC(=O)COc2ccccc2C#N)no1`, the inhibition is reported as -4.84% (inactive).
`CCSc1sc(CC)cc1C=O` was tested, and the inhibition was -0.46% (inactive).
With `CC1CCN(S(=O)(=O)c2ccc(S(=O)(=O)NCc3ccco3)cc2)CC1` the inhibition was 10.8% (active).
For `CCc1cc(C(=O)c2ccc(OC)cc2)c(NC(=O)CN2CCN(C)CC2)s1`, the inhibition was -17.3% (inactive).
`Cc1cc(C)c2nc(SCC(=O)N(C)C3CCS(=O)(=O)C3)cc(C)c2c1` (stereo not given) was tested, and the inhibition was 2.26% (inactive).
`Cc1c(C)c2ccc(OCC(=O)N3CCN(c4cccc(Cl)c4)CC3)cc2oc1=O` was tested, and the inhibition was -8.02% (inactive).
For `CC(C)Cn1c(SCC(=O)Nc2ccc(Cl)cc2F)nc(O)cc1=O`, the inhibition was -1.44% (inactive).
With `Cc1nc2ccccc2nc1CC(O)(c1ccccc1)c1ccccc1` the inhibition was 11.5% (active).
With `O=C1C(=O)N(c2ccccc2)C(c2ccccc2)C1c1ccccc1` (stereo not given) the inhibition was -283% (inactive).
`O=C1CCC(C(=O)N2CCC(O)(c3ccccc3)CC2)CN1CCc1ccccc1` (stereo not given) was tested, and the inhibition was -8.61% (inactive).
For `Cc1cc(NS(=O)(=O)c2ccc(NC(=O)CSc3nnc(SCc4ccc(F)cc4)s3)cc2)nc(C)n1`, the inhibition was -3.29% (inactive).
`CC1(C(=O)NCc2ccco2)Cc2c(-c3ccc4c(c3)OCO4)ccnc2O1` (stereo not given) was tested, and the inhibition was -9.86% (inactive).
`COc1ccccc1CCNC(=O)C1CCN(c2nc(C)cc(C)n2)CC1` was tested, and the inhibition was 1.47% (inactive).
For `CCCOc1ccc(Cc2c(O)nc(N)[nH]c2=O)cc1C`, the inhibition was -5% (inactive).
In the case of `COc1ccc(OC)c(NC(=O)CSc2nc3cccnc3n2C)c1`, the inhibition is reported as 6.47% (inactive).
In the case of `Cc1cc(C)c(NC(=O)CSc2nc3ccncc3[nH]2)c(C)c1`, the inhibition is reported as -1.6% (inactive).
`Cc1nnc(SCc2nc3ccccc3nc2C)s1` was tested, and the inhibition was 2.42% (inactive).
`Cc1ccc(C)c(NC(=O)C2CCCN2C(=O)OC(C)(C)C)c1` (stereo not given) was tested, and the inhibition was 5.04% (inactive).
For `O=C(NC1CCCC1)C1CC(=O)N(c2ccc(F)cc2)C1` (stereo not given), the inhibition was 1.14% (inactive).
With `CCCc1nc2ccccc2n1C(C)C(=O)NC(C)(C)C` (stereo not given) the inhibition was 1.17% (inactive).
In the case of `CC1(C)CN(CCc2ccccc2)C(=O)[C@H]1CC(=O)Nc1ccc(Br)cc1`, the inhibition is reported as 1.65% (inactive).
With `COc1ccc(C(=O)O)cc1S(=O)(=O)NCc1cccnc1` the inhibition was -3.06% (inactive).
In the case of `Cc1cc(C(=O)OC(C)C(=O)Nc2cccc(S(=O)(=O)N3CCOCC3)c2)c(C)o1` (stereo not given), the inhibition is reported as 2.02% (inactive).
`CC(=O)C1=C(O)C(=O)N(c2ccc(Br)cc2)C1c1ccc([N+](=O)[O-])cc1` (stereo not given) was tested, and the inhibition was -6.85% (inactive).
With `CCN1C(=O)CS/C1=N\c1nccs1` the inhibition was 0.11% (inactive).
For `O=C(NCc1ccccc1)c1onc(CSc2nc3ccccc3[nH]2)c1C(=O)NCc1ccccc1`, the inhibition was 8.62% (inactive).
`CC(C)C(=O)N1CCN(CCN=CC2=C(O)CC(c3ccco3)CC2=O)CC1` (stereo not given) was tested, and the inhibition was -7.32% (inactive) and -15% (inactive).
For `C=CCn1c(SCc2ccc(Cl)c(Cl)c2)nnc1C(CO)NC(=O)c1ccc(OC)cc1` (stereo not given), the inhibition was 4.74% (inactive).
`CC1Cc2ccccc2N1C(=O)Cn1cnc2ccccc2c1=O` (stereo not given) was tested, and the inhibition was -1.51% (inactive).
For `NC(c1csc(NC(=O)Nc2ccccc2Oc2ccccc2)n1)c1ccccc1Cl` (stereo not given), the inhibition was -2.19% (inactive).
In the case of `O=C(c1ccc(OC2CCN(C/C=C/c3ccc(F)cc3)CC2)cc1)N1CCCCC1`, the inhibition is reported as -10.6% (inactive).
With `COc1cc(OC)c(-n2cc(-c3ccc(Cl)cc3)[nH]c2=O)cc1Cl` the inhibition was 1.76% (inactive).
`O=c1/c(=C/c2ccc(CNS(=O)(=O)c3ccccc3)o2)sc2n1CCN=2` was tested, and the inhibition was -17.6% (inactive).
For `CCC1CCCCN1C(=O)CSc1nc(C)cc(C)n1` (stereo not given), the inhibition was 19.7% (active).
In the case of `CCN(C(=O)COc1cccnc1[N+](=O)[O-])C1CCS(=O)(=O)C1` (stereo not given), the inhibition is reported as 3.82% (inactive).
For `CCOCCCNC(=O)C1(O)c2cc(Br)ccc2NC(=O)N1c1ccc(C)c(C)c1` (stereo not given), the inhibition was 0.25% (inactive).
For `O=C(CN1CCN(C(=O)C2CCCO2)CC1)Nc1c(Cl)cccc1Cl` (stereo not given), the inhibition was -2.62% (inactive).
For `Cc1ccc(NC(=O)c2nc[nH]c2C(=O)N2CCCCC2)c(C(=O)c2ccccc2)c1`, the inhibition was -2.21% (inactive).
In the case of `Cc1cc(NC(=O)CSCc2ccccc2C)no1`, the inhibition is reported as -0.65% (inactive).
For `O=C(NCCSc1ncc(-c2ccccc2)[nH]1)c1ccco1`, the inhibition was -6.81% (inactive).
In the case of `O=C(NCc1ccccc1Cl)C(=O)NCC1CCCN1S(=O)(=O)c1cccs1` (stereo not given), the inhibition is reported as -11.5% (inactive).
With `O=C(CSc1ncn[nH]1)Nc1nc2c(F)c(F)c(F)cc2s1` the inhibition was -3.83% (inactive).
`O=C(NC(CC(=O)N1CCN(c2ccccc2)CC1)c1ccccc1)c1ccccc1Cl` (stereo not given) was tested, and the inhibition was 2.68% (inactive).
`CCC1CCCCN1C(=O)CSc1nc2c(c(=O)n(C)c(=O)n2C)n1C` (stereo not given) was tested, and the inhibition was -1.77% (inactive).
For `C=C(Cl)COC(=O)C1C2C=CC(C2)C1C(=O)O` (stereo not given), the inhibition was -0.54% (inactive).
In the case of `CCC(=O)c1ccc(N2CCN(C(=O)c3cc([N+](=O)[O-])ccc3F)CC2)c(F)c1`, the inhibition is reported as -2.14% (inactive).
